About 14,000 (4.5%) of roughly 310,000 compounds showed an effect of 50% or more. The effect is printed as a negative number. The sample holds strong results, similar compounds and a random draw of the others, so the mix is not that of the screen.
Each compound was assayed against human ether-à-go-go-related gene (hERG) potassium channel (human, UniProt Q12809) (assay: primary screen, population patch clamp on CHO cells stably expressing hERG; higher = less effect of the substance).
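Further: peak tail current of the secondary pulse compared with the same well before compound.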

human ether-à-go-go-related gene (hERG) potassium channel, sequence (Q12809 whole entry, looked up): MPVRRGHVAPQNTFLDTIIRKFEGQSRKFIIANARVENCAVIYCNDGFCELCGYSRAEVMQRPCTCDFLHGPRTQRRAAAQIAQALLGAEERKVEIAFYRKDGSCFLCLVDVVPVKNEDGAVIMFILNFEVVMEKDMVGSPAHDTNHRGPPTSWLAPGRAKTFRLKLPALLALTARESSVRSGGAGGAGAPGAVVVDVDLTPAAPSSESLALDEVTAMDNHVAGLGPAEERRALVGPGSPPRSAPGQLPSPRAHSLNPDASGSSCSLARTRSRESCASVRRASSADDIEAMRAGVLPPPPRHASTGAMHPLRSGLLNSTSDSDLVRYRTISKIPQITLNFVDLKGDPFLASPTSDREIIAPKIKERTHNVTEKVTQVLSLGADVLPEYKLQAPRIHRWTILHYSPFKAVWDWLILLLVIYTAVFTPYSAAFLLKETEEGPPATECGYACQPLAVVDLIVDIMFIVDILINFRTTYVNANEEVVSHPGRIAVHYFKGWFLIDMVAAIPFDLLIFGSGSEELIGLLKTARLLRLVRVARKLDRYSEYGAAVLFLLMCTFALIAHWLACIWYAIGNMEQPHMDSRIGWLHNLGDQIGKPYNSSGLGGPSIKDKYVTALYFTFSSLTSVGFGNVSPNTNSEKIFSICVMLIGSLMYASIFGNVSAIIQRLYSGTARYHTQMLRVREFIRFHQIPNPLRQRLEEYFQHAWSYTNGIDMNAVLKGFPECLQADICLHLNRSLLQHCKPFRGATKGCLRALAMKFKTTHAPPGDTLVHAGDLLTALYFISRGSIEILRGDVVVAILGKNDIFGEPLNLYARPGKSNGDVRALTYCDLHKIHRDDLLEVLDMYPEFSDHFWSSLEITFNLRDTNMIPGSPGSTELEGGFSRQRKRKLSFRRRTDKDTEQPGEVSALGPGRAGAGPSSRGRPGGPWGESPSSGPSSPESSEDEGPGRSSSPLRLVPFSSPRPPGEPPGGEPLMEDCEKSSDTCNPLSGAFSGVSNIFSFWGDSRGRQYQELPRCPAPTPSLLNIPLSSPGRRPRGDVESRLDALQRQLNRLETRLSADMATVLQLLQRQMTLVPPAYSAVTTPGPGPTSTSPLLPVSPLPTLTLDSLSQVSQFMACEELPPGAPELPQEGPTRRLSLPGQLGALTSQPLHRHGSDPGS

Row | Compound | hERG current change (%, negative = inhibition) at 10uM [%]
1 | COc1cccc(C2CC(c3cccc(OC)c3)n3nc(N)nc3N2)c1 (stereo not drawn) | -4.11
2 | CC(=NCc1ccco1)c1c(C)[nH]n(-c2nc3ccccc3s2)c1=O | 3.78
3 | Cc1nc(-c2cccc(S(=O)(=O)N3CCC(C)CC3)c2)cs1 | -13.4
4 | CN1CCN(c2ccc(NC(=O)c3ccc4c(c3)OCO4)cc2)CC1 | -38.3
5 | CC(OC(=O)C1CC(=O)N(Cc2ccco2)C1)C(=O)Nc1ccccc1[N+](=O)[O-] (stereo not drawn) | -19.1
6 | CCn1c(SCC(=O)Nc2ccccc2)nc2nc3c(cc2c1=O)COC(C)(C)C3 | -61.8
7 | Cn1cc(CN2CCCC(C(=O)c3cccs3)C2)c(-c2cccc(Cl)c2)n1 (stereo not drawn) | -39.2
8 | Cc1csc(NC(=O)c2sc3nc(-c4cccs4)ccc3c2N)n1 | 5.65
9 | CCN1CCN(CCCN(Cc2ccco2)C(=S)Nc2cccc(Cl)c2C)CC1 | -61.2
10 | O=S(=O)(c1ccccc1)N1CCN=C1SCc1cccnc1 | -12.1
11 | Cc1c(Cl)cccc1NC(=O)CSc1nc2ncc(Cl)cc2[nH]1 | 17.7
12 | Nc1nc(NCCOCCO)nc(NCc2ccccc2)c1[N+](=O)[O-] | -1.49
13 | CCc1cc(=O)oc2c(C)c(OCC(=O)N3CC[C@@]4(O)CCCC[C@H]4C3)ccc12 | -14.6
14 | c1ccc(-n2c(Sc3cnccn3)nnc2-c2cccs2)cc1 | -33.3
15 | CSc1cccc(N2CC(C(=O)NCCN3C(=O)S/C(=C\c4cccnc4)C3=O)CC2=O)c1 (stereo not drawn) | -68.3
16 | Cc1sc(NC(=O)CSc2nnc(C(C)C)n2C)c(C#N)c1C | -1.79
17 | CCOc1ccc(S(=O)(=O)N(CC)CC)cc1NC(=O)CSCc1c(C)noc1C | -67.2
18 | Cc1ccc(N2CCN(C(=O)c3cccs3)CC2)cc1C | 2.97
19 | CCOC(=O)Cn1c2c(c(=N)c3c1CCC3)CCCC2.Cl | 18.5

Row | Compound | hERG current change (%, negative = inhibition) at 10uM [%]
20 | CCOc1ccc(C(C)=O)cc1N1C(=O)C2C3C=CC(C3)C2C1=O (stereo not drawn) | 8.85
21 | CC(C)(C)c1ccc(C(=O)/C=C2\NC(=O)CS2)cc1 | -9.16
22 | COCCNC(=O)CSCc1c(F)cccc1Cl | 3.73
23 | CCn1cc(C(=O)N2CCN(C(=O)c3ccco3)CC2)c2cc(OC)c(OC)cc2c1=O | 7.72
24 | CC(=O)NN1C(=O)/C(=C/c2ccc(Br)o2)SC1=S | 2.1
25 | O=C(c1ccc(F)cc1)C1CCN(C(=O)c2ccc(F)cc2)CC1 | -22.7
26 | Cc1ccc(S(=O)(=O)N(CC2CO2)c2ccccc2[N+](=O)[O-])cc1 (stereo not drawn) | 13.1
27 | COc1ccc(CNC(=O)C(C)n2nc(C)c3c(C)n(-c4ccccc4)nc3c2=O)c(OC)c1 (stereo not drawn) | -8.08
28 | CC1(CC(=O)N/N=C/c2ccc(OCc3ccc(Cl)cc3Cl)cc2)OCCCO1 | 5.38
29 | O=C(CCCSc1nc2ccccc2c(=O)[nH]1)c1ccc(F)cc1 | 3.3
30 | FC(F)(F)c1nc(-c2ccncc2)ncc1-c1nnnn1-c1ccccc1 | -0.18
31 | O=C(Nc1ccc(Cl)c(-c2nc3ccccc3[nH]2)c1)c1ccc2c(c1)OCO2 | -15
32 | Cc1ccc(-n2cc(CNCCCn3ccnc3C)c(-c3ccc(F)cc3)n2)cc1 | -71.7
33 | COc1cc(C(CC(=O)N2CCCC2)c2c(OC)cc(OC)c3c(-c4ccccc4)cc(=O)oc23)cc(OC)c1OC (stereo not drawn) | -10.5
34 | CCN(CC)CCN(Cc1cc2ccc(C)c(C)c2[nH]c1=O)C(=S)NCc1ccco1 | -51.4
35 | N#CC1(CCCN2CCCCC2)c2ccccc2CCc2ccccc21.O=C(O)C(=O)O | -52.7
36 | CCC1CCCCN1CCNS(=O)(=O)c1ccc2c(c1)CCN2C(C)=O (stereo not drawn) | -1.09
37 | CC(C)(c1ccccc1)c1ccc(OCC(O)CNC2CCN(Cc3ccccc3)CC2)cc1.O=C(O)C(=O)O (stereo not drawn) | -72.8
38 | CC1(C(=O)NCC2CCCO2)Oc2cccnc2NC1=O (stereo not drawn) | 5.86

Row | Compound | hERG current change (%, negative = inhibition) at 10uM [%]
39 | O=C(C1CCC(CNS(=O)(=O)c2cccc3nsnc23)CC1)N1CCN(c2ccccn2)CC1 (stereo not drawn) | -53.9
40 | Cc1ccccc1C(=O)NC1CCN(CC(=O)NCc2cccs2)CC1 | 6.14
41 | COC(=O)c1ccc2nc(C)c(C)nc2c1 | 15.8
42 | CCOc1cc(/C=C2\C(=O)N(c3nc(-c4ccc(Br)cc4)cs3)N=C2c2ccccc2)ccc1O | 4.44
43 | O=C1/C(=C\c2ccc(Br)o2)Cc2ccccc21 | 2.56
44 | Cc1ccc(-c2nnc(N(C)C(=O)c3ccncc3)s2)cn1 | 1.62
45 | CC1=C(C)NC(=S)SC1 | 13.9
46 | Nc1cc(-c2nn[nH]n2)ccc1F | 11.6
47 | Cc1cccc(-n2ncc3c2CCCC3NC(=O)C2CCOCC2)c1C (stereo not drawn) | 6.59
48 | CC(C)CNC(=O)C1CCN(Cc2ccc(OCc3ccccc3)cc2)CC1.O=C(O)C(=O)O | -77.1
49 | CCC(=O)NC(c1cccs1)c1cc(Cl)c2cccnc2c1O (stereo not drawn) | -2.87
50 | CCCCC(CC)C(=O)Nc1cc(C(=O)NCCC)ccc1N1CCC2(CC1)CC(c1cccc(Br)c1)=NO2 (stereo not drawn) | -7.85
51 | O=C(N/N=C/c1cc([N+](=O)[O-])ccc1O)C1CC1 | 9.47
52 | O=C(Nc1ccc(Cl)c([N+](=O)[O-])c1)c1cnccn1 | -10.4
53 | Cn1c(CSCc2ccc(F)cc2)nnc1SCC(=O)Nc1cccc(C(=O)O)c1 | 9.71
54 | O=C1COc2ccc(C(=O)COC(=O)c3ncc(Cl)c(Cl)c3Cl)cc2N1 | 36.6
55 | CCOc1ccccc1/C=C/c1onc(C)c1S(=O)(=O)N1CCC(C(=O)N(CC)CC)CC1 | -3.33
56 | C[C@@H]1CC[C@]2(O[C@H](CCO)C[C@@H](O)[C@@H]2O)O1 | 0.536
57 | Cc1ccc(CN(C)CC(=O)Nc2ccccc2C(=O)NC2CC2)o1 | -7.18

Source: paper PMC4336329 (PLoS ONE, 2015)
